# The supplement of paper PMC11001985
# A number with no mark means an inactive call.
# Compound: C#CCNC(=O)CCSSCCC(=O)NCCc1ccc(C=O)c(C=O)c1
# Experiment: lysine labeling ratio R10:1 (500 µM / 50 µM probe), SILAC-ABPP in living cells; higher = lower intrinsic lysine reactivity toward the probe, active = 2 or less
# Conditions: HeLa; probe concentrations 500 vs 50 µM
# Method in brief: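 In PBS at room temperature, living HeLa cells grown with SILAC light or heavy labels were treated with 50 µM or 500 µM of an alkyne-tagged, disulfide-linked lysine probe, with label swaps in both directions. Analysis was by LC-MS/MS on a TIMS-TOF Pro after click to biotin-azide, neutravidin capture and DTT release. For each lysine, R is the median across forward and reverse replicates of the filtered median high-probe/low-probe MS1 peptide ratio, capped at 20.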
# Sequence of UniProt Q15149 (Q15149 whole entry): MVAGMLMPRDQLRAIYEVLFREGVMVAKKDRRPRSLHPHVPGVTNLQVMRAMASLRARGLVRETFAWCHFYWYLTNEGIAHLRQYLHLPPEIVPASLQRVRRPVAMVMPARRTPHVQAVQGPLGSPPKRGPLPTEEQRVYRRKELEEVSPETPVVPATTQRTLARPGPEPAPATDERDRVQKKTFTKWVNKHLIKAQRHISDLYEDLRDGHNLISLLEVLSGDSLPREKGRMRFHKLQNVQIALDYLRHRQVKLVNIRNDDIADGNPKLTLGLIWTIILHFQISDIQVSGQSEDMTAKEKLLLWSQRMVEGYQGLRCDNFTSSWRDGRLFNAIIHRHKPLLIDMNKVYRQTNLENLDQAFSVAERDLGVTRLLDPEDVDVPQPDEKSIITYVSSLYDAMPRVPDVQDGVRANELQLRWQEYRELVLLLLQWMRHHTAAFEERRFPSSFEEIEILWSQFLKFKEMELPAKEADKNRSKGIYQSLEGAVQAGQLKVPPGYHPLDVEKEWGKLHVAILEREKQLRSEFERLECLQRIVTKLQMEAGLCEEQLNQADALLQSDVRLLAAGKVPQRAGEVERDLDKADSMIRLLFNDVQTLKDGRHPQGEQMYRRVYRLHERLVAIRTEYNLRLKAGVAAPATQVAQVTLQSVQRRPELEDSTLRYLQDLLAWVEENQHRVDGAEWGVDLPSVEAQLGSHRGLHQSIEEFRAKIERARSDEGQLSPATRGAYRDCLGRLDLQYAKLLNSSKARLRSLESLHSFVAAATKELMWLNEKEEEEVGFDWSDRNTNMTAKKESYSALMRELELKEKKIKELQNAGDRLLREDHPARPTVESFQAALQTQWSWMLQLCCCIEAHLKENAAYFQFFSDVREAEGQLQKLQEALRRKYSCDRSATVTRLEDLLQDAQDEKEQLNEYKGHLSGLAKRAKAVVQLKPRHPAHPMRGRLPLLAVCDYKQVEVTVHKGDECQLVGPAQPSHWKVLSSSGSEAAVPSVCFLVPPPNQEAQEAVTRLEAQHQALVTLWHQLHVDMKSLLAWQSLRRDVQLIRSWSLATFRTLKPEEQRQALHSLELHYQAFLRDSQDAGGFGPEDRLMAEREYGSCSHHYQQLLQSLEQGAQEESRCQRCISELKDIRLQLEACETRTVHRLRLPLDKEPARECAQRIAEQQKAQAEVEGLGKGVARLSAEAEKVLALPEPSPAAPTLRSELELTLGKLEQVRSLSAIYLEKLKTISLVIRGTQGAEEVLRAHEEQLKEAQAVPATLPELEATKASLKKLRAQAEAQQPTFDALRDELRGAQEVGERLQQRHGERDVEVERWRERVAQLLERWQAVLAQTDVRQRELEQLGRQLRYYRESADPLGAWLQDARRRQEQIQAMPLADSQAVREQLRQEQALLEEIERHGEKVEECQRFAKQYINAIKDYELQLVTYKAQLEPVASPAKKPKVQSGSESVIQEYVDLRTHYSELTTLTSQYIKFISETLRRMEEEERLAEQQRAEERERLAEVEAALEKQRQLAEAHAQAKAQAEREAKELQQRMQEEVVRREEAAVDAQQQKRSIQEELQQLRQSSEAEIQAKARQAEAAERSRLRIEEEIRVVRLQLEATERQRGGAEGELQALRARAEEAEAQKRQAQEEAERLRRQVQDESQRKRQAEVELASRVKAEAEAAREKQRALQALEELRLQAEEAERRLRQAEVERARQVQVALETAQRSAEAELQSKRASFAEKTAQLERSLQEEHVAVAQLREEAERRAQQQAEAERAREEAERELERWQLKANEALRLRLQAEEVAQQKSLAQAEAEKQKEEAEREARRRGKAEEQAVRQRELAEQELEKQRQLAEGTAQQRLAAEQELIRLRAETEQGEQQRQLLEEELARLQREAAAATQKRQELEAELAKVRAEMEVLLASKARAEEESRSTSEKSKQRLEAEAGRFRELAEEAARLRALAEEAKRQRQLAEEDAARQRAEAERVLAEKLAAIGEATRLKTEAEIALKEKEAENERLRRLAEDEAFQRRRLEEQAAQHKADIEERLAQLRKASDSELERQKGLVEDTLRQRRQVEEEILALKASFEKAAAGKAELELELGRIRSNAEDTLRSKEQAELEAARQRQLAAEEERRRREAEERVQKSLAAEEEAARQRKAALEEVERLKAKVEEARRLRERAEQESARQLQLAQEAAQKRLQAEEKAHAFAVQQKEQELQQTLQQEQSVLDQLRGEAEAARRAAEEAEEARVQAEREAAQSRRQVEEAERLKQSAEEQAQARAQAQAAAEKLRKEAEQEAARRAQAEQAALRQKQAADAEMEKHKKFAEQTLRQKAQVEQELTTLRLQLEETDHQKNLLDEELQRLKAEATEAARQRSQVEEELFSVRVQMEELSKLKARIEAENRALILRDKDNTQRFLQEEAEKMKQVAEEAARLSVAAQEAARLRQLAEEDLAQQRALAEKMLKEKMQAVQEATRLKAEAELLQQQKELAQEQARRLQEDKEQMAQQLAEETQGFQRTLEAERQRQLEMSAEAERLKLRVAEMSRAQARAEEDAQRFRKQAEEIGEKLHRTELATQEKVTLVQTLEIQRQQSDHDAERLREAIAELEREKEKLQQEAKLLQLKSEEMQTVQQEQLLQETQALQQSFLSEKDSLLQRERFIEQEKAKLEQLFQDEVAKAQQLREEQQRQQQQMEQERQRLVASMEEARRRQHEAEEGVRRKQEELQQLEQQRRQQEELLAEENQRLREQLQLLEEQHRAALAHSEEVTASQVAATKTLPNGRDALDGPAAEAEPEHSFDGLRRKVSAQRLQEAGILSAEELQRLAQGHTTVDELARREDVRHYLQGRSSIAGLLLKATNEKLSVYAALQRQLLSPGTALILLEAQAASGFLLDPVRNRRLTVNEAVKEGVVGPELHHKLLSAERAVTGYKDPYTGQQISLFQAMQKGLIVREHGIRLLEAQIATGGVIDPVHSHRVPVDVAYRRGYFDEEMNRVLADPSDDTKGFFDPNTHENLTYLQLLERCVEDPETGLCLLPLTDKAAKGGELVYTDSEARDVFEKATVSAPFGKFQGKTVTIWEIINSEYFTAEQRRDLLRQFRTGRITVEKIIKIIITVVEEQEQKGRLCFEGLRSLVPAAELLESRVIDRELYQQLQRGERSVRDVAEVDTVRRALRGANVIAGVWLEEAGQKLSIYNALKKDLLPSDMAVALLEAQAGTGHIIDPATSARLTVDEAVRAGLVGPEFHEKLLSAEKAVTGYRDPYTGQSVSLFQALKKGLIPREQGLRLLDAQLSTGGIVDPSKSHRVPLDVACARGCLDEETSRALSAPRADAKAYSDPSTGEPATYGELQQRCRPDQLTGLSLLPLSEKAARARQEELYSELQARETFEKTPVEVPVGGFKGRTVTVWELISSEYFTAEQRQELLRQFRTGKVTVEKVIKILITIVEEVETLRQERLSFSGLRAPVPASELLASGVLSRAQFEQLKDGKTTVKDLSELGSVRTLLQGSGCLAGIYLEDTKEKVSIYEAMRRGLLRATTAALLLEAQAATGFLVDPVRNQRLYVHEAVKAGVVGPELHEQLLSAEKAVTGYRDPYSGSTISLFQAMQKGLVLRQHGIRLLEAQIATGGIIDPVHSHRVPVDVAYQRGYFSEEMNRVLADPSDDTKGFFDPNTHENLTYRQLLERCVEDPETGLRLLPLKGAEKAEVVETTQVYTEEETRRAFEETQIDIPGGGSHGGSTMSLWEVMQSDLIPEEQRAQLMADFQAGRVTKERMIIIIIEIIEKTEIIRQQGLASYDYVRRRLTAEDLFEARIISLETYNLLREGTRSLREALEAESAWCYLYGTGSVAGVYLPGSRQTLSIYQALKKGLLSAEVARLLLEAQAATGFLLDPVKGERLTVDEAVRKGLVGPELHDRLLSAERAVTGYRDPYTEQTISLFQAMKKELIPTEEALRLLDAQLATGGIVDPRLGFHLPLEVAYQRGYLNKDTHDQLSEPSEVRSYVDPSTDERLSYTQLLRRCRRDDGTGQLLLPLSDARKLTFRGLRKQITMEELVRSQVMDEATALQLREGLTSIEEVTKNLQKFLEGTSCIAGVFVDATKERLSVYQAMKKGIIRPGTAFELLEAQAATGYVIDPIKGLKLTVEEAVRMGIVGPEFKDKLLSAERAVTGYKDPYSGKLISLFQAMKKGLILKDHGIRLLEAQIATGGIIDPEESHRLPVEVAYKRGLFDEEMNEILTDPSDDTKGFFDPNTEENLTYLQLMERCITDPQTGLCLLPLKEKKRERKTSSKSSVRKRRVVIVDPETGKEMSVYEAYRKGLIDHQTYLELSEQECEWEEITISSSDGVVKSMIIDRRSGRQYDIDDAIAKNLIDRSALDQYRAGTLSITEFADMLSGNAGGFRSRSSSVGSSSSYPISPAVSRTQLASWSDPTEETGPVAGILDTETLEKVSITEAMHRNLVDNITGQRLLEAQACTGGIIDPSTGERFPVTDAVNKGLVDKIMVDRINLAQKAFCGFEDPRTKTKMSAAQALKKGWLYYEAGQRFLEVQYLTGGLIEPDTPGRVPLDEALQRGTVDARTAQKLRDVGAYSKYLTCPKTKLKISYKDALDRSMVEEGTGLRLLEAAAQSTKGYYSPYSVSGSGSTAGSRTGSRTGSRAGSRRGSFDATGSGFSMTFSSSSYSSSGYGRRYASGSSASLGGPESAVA
# Sequence of UniProt Q99653 (Q99653 whole entry): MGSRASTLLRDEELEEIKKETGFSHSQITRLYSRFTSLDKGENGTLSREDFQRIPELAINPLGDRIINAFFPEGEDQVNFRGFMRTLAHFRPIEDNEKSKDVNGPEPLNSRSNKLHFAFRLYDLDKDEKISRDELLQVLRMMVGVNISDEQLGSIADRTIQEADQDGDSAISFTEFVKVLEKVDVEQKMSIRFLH
row,Target,lysine labeling ratio R10:1
1,GPC1 (lysine site: K42) (UniProt P35052),2.38
2,FAT1 (lysine site: K2553) (UniProt Q14517),2.67
3,CCT6A (lysine site: K388) (UniProt P40227),1.46 (active)
4,IQGAP1 (lysine site: K274) (UniProt P46940),3.87
5,UniProt Q99653 (lysine site: K188),1.18 (active)
6,GNG12 (lysine site: K34) (UniProt Q9UBI6),2.84
7,FLNA (lysine site: K2133) (UniProt P21333),2.27
8,UniProt Q15149 (lysine site: K2350),4.82
9,PPL (lysine site: K1339) (UniProt O60437),1.34 (active)
10,HSPA5 (lysine site: K353) (UniProt P11021),3.4
11,CD97 (lysine site: K499) (UniProt P48960),3.84
12,ATP1B1 (lysine site: K113) (UniProt P05026),1.86 (active)
13,ERP29 (lysine site: K137) (UniProt P30040),6.12
14,UniProt Q00341 (lysine site: K494),2.15
15,UniProt Q15149 (lysine site: K2099),4.12
16,GGT1 (lysine site: K181) (UniProt P19440),1.46 (active)
17,EPCAM (lysine site: K160) (UniProt P16422),2.33
